High-throughput results deposited in PubChem BioAssay by National Center for Advancing Translational Sciences (NCATS).
Sampled rows, rich in hits. Any-hit rate of the full collection: about 10%.
HPGD inh = qHTS Assay for Inhibitors of HPGD (15-Hydroxyprostaglandin Dehydrogenase); Potency, µM, for inactives: top-dose activity change, negative = inhibition, usual class: inhibitors; 15-hydroxyprostaglandin dehydrogenase [NAD(+)] (Homo sapiens), P15428; actives 4.3% (n = 150,000); purified HPGD, NADH fluorescence kinetic, PGE2 substrate; AID 894, 2007; also: potency is read from the fitted curve at half-maximal effect
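NADH formation kinetics: reaction with 30 uM PGE2 and 1 mM NAD+ (final), 20 nM enzyme, Tris-HCl pH 8 with Tween 20, after 15 min compound preincubation at room temperature. Fluorescence change, last versus first of five reads.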
PNC inhibitor = High Content Assay for Compounds that inhibit the Assembly of the Perinucleolar Compartment; PC3M PTB-GFP, PNC prevalence imaging, 16 h; hits give low values; activity change (PNC), negative = inhibition, % at 10 µM; actives 3.1% (n = 140,000); AID 2417, 2010;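 active = readout at or below -70, meaning at least 70% loss of cells showing the perinucleolar compartment, a nuclear body marking cancer cells; inconclusive = readout between -30 and a set limit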;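 also: plate controls were DMSO wells for no effect and camptothecin positive control wells for full effect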
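PC3M cells stably expressing PTB-GFP, 750–1000 cells/well, treated 16 h at 37 °C with compound (23 nl of library stock), in duplicate. After paraformaldehyde fixation and Hoechst stain, imaged at 20x; PNC prevalence scored by image analysis.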
ALDH1A1 block = qHTS Assay for Inhibitors of Aldehyde Dehydrogenase 1 (ALDH1A1). actives 7.3% (n = 220,000). Potency, µM (titrated, usually from 75.3 µM), for inactives: at the top dose activity, negative = inhibition, hits mostly inhibitors. Purified ALDH1A1, NADH fluorescence, propionaldehyde substrate. Aldehyde dehydrogenase 1A1 (Homo sapiens), P00352;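 also: potency is read from the fitted curve at half-maximal effect; plate controls were no enzyme wells and a reference inhibitor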
12-hLO inh = qHTS Assay for Inhibitors of 12-hLO (12-human lipoxygenase) | Potency, µM (series often up to 57.1 µM), for the others: top-dose activity change, negative = inhibition, usual class: inhibitors | actives 0.12% (n = 150,000) | purified 12-hLO, xylenol orange hydroperoxide absorbance | Polyunsaturated fatty acid lipoxygenase ALOX12 (Homo sapiens), P18054 | AID 1452, 2008; active = well fitted inhibition curve with a large enough effect; inconclusive = small, poorly fitted or top-dose-only effect; also: potency is read from the fitted curve at half-maximal effect; nearly all actives have a fitted effect of over 55% in size
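Hydroperoxide output read as Fe(III)-xylenol orange absorbance, 573-to-405 nm ratio, after 30 min reaction with 40 uM arachidonic acid. Enzyme: 150 nM purified human 12hLO, 15 min compound preincubation; 25 mM Hepes pH 7.0, room temperature.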
LMNA splice mod = qHTS Assay for Modulators of Lamin A Splicing. actives 0.01% (n = 200,000). Potency, µM (titrated, usually from 46.1 µM), for the others: top-dose ratio change, negative = inhibition, hits mostly inhibitors. AID 1487, 2009. HeLa LMNA splicing GFP/RFP minigene ratio, 48 h; active = well fitted inhibition curve with a large enough effect in the signal ratio, with a control signal flat, not every such curve was filed as active; inconclusive = small, poorly fitted or top-dose-only effect, or effect the other way, or a change in a side signal; the % refers to the signal ratio; also: potency is read from the fitted curve at half-maximal effect
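Read-out is the ratio of GFP to DsRed2 object intensity, acquired by 488 nm laser-scanning cytometry on HeLa lamin A-EGFP minigene reporter cells. Compound incubation 48 hrs at 37 °C in Opti-MEM with 2% FBS; DMSO 0.5% final.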
An asterisk follows results filed as active; ? = inconclusive; nt = not tested or not shown; [ ] = remark or other dose. Unless noted, calls follow the shape of the dose curve; as a rule, active = well fitted inhibition curve with a large enough effect (not every such curve was filed as active); inconclusive = small, poorly fitted or top-dose-only effect, or another doubt; inactive = no such curve, though single readings can be large or run the other way. Unless noted, % is scaled to controls: 0 for no effect and ±100 for the full control effect.

SMILES	HPGD inh	PNC inhibitor	ALDH1A1 block	12-hLO inh	LMNA splice mod
Cc1cccc(C)c1NC(=O)c1cc(S(=O)(=O)N2CCc3ccccc3C2)ccc1F	nt	nt	nt	nt	-10%[46 µM]
COc1cc(/C=C(\C#N)c2nc3ccccc3[nH]2)c([N+](=O)[O-])cc1OCc1ccccc1	?	-8	0.56µM*	-7%	?
COCc1cc(C)nc2sc(C(=O)NN)c(-n3cccc3)c12	nt	nt	0.5µM*	nt	nt
Cc1nn(C)c2c1c(C(F)(F)F)cc(=O)n2CC(=O)N1CCCCC1C (configuration not stated)	nt	nt	nt	nt	10%[46 µM]
CCCn1c(C)nc2c(N3CCC(N(C)C)C3)nc(C)nc21 (configuration not stated)	-1%	nt	0%	-1%	nt
CC1(C)Cc2c(sc(NC(=S)NC(=O)c3ccccc3)c2C(=O)O)CO1	nt	nt	22µM*	nt	15%[46 µM]
CCOC(=O)c1cc(C)sc1/N=C/C1C(=O)CC(C)(C)CC1=O	-2%	?	13µM*	1%	-2%
CC(C)[C@@H]1NC(=O)c2cc([N+](=O)[O-])cc(I)c2NCC[C@@H](C(N)=O)NC(=O)[C@H](CO)NC1=O	-17%	72	0%	-4%	0%
O=C1NC2(CCCCC2)C(=O)N1/N=C/c1ccccc1Br	nt	nt	4.5µM*	nt	nt
Cc1ccccc1C(=O)NC1CCN(Cc2nnnn2C2CCCC2)CC1	-6%	-20	-7%	-2%	2%
COc1ccc(C(=O)c2c(C)c3cc(C)ccc3n2CC(O)CN2CCOCC2)cc1 (configuration not stated)	-29%	?	11µM*	-5%	?
C(=N\n1cnnc1)/c1cccc(OCCOc2ccccc2)c1	-29%	-10	-10%	1%	0%
CC(C)CN1CCc2nc(N3CCN(C)CC3)ncc2C1	nt	nt	nt	nt	-18%[46 µM]
O=C(NCc1cccnc1)/C(=C\c1ccc(-c2ccc(Br)cc2)o1)S(=O)(=O)c1ccccc1	-16%	?	3.5µM*	-4%	?
O=C(NCCCN1CCCC1=O)c1ccc2c(=O)n(-c3ccc(F)cc3)c(=S)[nH]c2c1	nt	nt	14µM*	nt	?
O=C(NCCc1csc(-c2ccc(F)cc2)n1)c1cccs1	nt	nt	nt	nt	17%[46 µM]
COc1ccc(/C=C/N(CCc2ccc(OC)c(OC)c2)C(=O)C(F)(F)F)cc1	nt	nt	-21%[13.5 µM]	nt	nt
COCCn1c(=O)c(C)nc2cncnc21	nt	nt	?	nt	2%
CCN(C(=O)Cn1c(SCc2ccccc2F)nc2cccnc21)c1ccccc1	nt	nt	nt	nt	-12%[46 µM]
COCCNC(=S)N(Cc1cccs1)Cc1cc2cccc(C)c2[nH]c1=O	nt	nt	13µM*	nt	?
O=C(CSc1nc2ccccc2c2nc(-c3ccccc3)nn12)Nc1ccc(F)cc1	nt	nt	nt	nt	14%[46 µM]
CCOC(=O)c1cccc(NC(=O)c2cc3c(=O)n(Cc4ccccc4)ccc3nc2C)c1	nt	nt	nt	nt	-1%[46 µM]
Cc1nc2cc(N3CCN(C)CC3)c(NC(=O)Cc3ccccc3)cc2c(=O)n1Cc1ccccc1	nt	44	18µM*	1%	-2%
COc1ccc(/C=C/C(=O)c2nc3ccccc3n2CC(=O)c2ccc(OC)cc2)cc1	-18%	-18	16µM*	-9%	?
COc1ccccc1NC(=O)c1cc2ccccc2o/c1=N\O	22µM*	3	?	-12%	4%
SMILES	HPGD inh	PNC inhibitor	ALDH1A1 block	12-hLO inh	LMNA splice mod
CN(c1ccccc1)S(=O)(=O)c1cccc(C(=O)Nc2ccc3c(c2)CCC3)c1	-24%	?	10µM*	-2%	?
O=C(NCc1ccccc1)c1ccc(S(=O)(=O)N2CCCC2)cc1	3%	?	?	4%	-3%
Cc1ccc(Nc2nc(C3CC3)cs2)cc1	-16%	-119*	?	-21%	-10%
CCCSc1cc(NCCOC(=O)CCC)c([N+](=O)[O-])c2nonc12	-17%	16	?	-9%	?
COc1ccc(Nc2nc(-c3cc4cccc(OC)c4oc3=O)cs2)cc1	-12%	14	22µM*	2%	2%
O=C(c1ccc([N+](=O)[O-])cc1)N1CCN(Cc2ccccc2[N+](=O)[O-])CC1	nt	nt	10µM*	nt	nt
CC(C)OC(=O)CSc1nc2ccccc2s1	16µM*	-24	11µM*	-3%	9%
